Records with an inconclusive call do not appear. Entries that show only a call come without a potency. Activity calls are given as the source filed them. Calls come from the whole dose curve; as a rule, active = well fitted cell-killing curve with a large enough effect in the repeat runs; inconclusive = weak or mixed curves, or effect the other way; inactive = flat fitted curve, though single readings scatter.
Assay: qHTS RealTime-Glo MT Cell Viability Assay in HEK293 cells - 16 hour (AID 1224872); note: top concentration of the series differs between compounds; nearly all actives have a fitted effect of over 50% in size
Details: RealTime-Glo luminescence; series mostly up to 76.8 µM
From the text: National Center for Advancing Translational Sciences [NCATS]
NIH Chemical Genomics Center [NCGC]
U.S. Environmental Protection Agency [EPA]
National Institutes of Environmental Health Sciences [NIEHS]
National Toxicology Program [NTP]
U.S. Food and Drug Administration [FDA]
Measure of cell viability is critical in the cell-base assay. Analysis of cell viability is necessary for the characterization of cell responses to cytotoxic drugs and environmental stress. A RealTime-Glo MT Cell Viability Assay to monitor cell viability in real time of continues cell culture during 40 hours of compound treatment was used to screen Tox21 10K library compounds in Hek293 cells. The RealTime-Glo MT Cell Viability Assay is a nonlytic, homogeneous, bioluminescent method to measure cell viability in real time using a simple, plate-based method. The assay involves adding NanoLuc luciferase and a cell-permeant prosubstrate to cells in culture. Viable cells reduce the proprietary prosubstrate to generate a substrate for NanoLuc luciferase. This substrate diffuses from cells into the surrounding culture medium, where it is rapidly used by the NanoLuc Enzyme to produce a luminescent signal. The signal correlates with the number of viable cells, making the assay well suited for cytotoxicity studies.
Tox21 Assay Protocol Summary:
The mixture of Hek293 cell suspension and reagents were dispensed at 600cells/6 ul/well in 1536-well tissue culture treated black solid bottom plates using a Multidrop dispenser. After the assay plates were incubated at a 37 C/5% CO2 incubator for 5 hours, 23 nL of compounds dissolved in DMSO, positive and negative controls was transferred to the assay plate by a pintool work station. The plates were incubated at 37 C for 40 hours. The luminescence intensity were measured at 0h, 8h, 16h, 24h, 32h and 40h time points using ViewLux plate reader during compound treatment.

Compound	Potency	activity change, negative = cytotoxicity
CC(C)CCCC(C)CC=O (stereo not given)	inactive	
O=C(Nc1cccc(C2=NCCN2)c1)Nc1cccc(C2=NCCN2)c1		-0.101% [at 15.8 µM] (inactive)
O=C(c1ccc2c(c1)C(=O)OC2=O)c1ccc2c(c1)C(=O)OC2=O	inactive	
CC(C)COC(=O)CCCCC(=O)OCC(C)C	inactive	
CCCCCCCCC(=O)OCC	inactive	
CCCCCCCCCCCCCCCCI		-6.59% [at 15.8 µM] (inactive)
C=CCOc1cc(Cl)ccc1C(=O)NCCN(CC)CC	inactive	
C[CH2][Ge]([Cl])([CH2]C)[CH2]C	inactive	
c1ccccc1	inactive	
N#CCCOCCOCCC#N	inactive	
CCCCCCCC[Si](OCC)(OCC)OCC	inactive	
O=c1cc(O)c(Cl)c[nH]1	inactive	
NCCc1ccn[nH]1	inactive	
CCOC(=O)C(=O)c1csc(NC=O)n1	inactive	
CCCCCN(CCCOC)C(=O)C(CCC(=O)O)NC(=O)c1ccc(Cl)c(Cl)c1 (stereo not given)	inactive	
CC(=O)OC[C@H]1O[C@@H](OC(C)=O)[C@H](OC(C)=O)[C@@H]1OC(C)=O	inactive	
O=C(CN1CCN(Cc2ccc3c(c2)OCO3)CC1)N1c2ccccc2Sc2ccccc21	inactive	
Nc1ccc(S(=O)(=O)Nc2ccccn2)cc1	inactive	
CC1=CC[C@H](CC=O)C1(C)C	inactive	
CC(C)CCO	inactive	

Compound	Potency	activity change, negative = cytotoxicity
CCCCCC1Nc2cc(C(F)(F)F)c(S(N)(=O)=O)cc2S(=O)(=O)N1 (stereo not given)	inactive	
CCCCCCCCCCCCC	inactive	
Cc1nc(C)nc(N2C[C@@H](C)N(c3ccnc([C@@H](C)O)n3)[C@@H](C)C2)n1	inactive	
Cc1ccccc1C(=O)N1CC/C(=N\OS(=O)(=O)O)c2ccc(Cl)cc21	inactive	
SCCSCCS	inactive	
Nc1ccc(S(=O)(=O)NC(=O)c2ccccc2)cc1	inactive	
CC(=O)OC(C)(C)Cc1ccccc1	inactive	
Cc1nc2ccccc2c(=O)o1	inactive	
CCCCCCCCCCCCCCCC(=O)NCCO	inactive	
OCCCCCCCl	inactive	
COc1cc(C=O)ccc1OC(=O)C(C)C	inactive	
CCOC(=O)CCc1ccccc1	inactive	
O=C(COCCOCCOCC(=O)Nc1c(I)cc(I)c(C(=O)O)c1I)Nc1c(I)cc(I)c(C(=O)O)c1I	inactive	
CCCCC(CC)C(=O)OC(C)C (stereo not given)	inactive	
C1CCN2C[C@@H]3C[C@@H](CN4CCCC[C@@H]34)[C@H]2C1	inactive	
C=CCOc1c(Br)cc(Br)cc1Br	inactive	
CCN(CCO)c1cccc(C)c1	inactive	
CC(C)=CC(C)(C)C	inactive	
CO[Si](CCCCl)(OC)OC	inactive	
CC(C)CCCCCCOC(=O)C1CCCCC1C(=O)OCCCCCCC(C)C (stereo not given)	inactive	
